We go through 67 compounds from PubChem BioAssay AID2315 (National Center for Advancing Translational Sciences (NCATS), 2010).

The inhibition is the drop in the measured response relative to a control, in per cent.

In all, about 290,000 compounds went through this assay and about 27,000 (9.3%) were called active. The entries come from a sample that favours actives as a whole. Values without a mark were called inactive. Rule as the data show it: active = inhibition mostly above about 28% (no sharp cut-off); inactive = mostly below about 43%.

The experiment in a line: A qHTS for Small Molecule Inhibitors of Shiga Toxin. Also: 0% is about no effect. Particulars: Vero cells, Shiga toxin protein synthesis inhibition reporter; at 38.7 µM, hits give high values. For orientation: Quantitative high-throughput screening tests each substance at several concentrations.
As to `NC(=O)c1ccc(Nc2ccc3c(c2)CCC3)c([N+](=O)[O-])c1`, the inhibition was 9.03%.

Take `C/C(=N/NC(=O)c1ccc(NC(=O)c2ccc(F)cc2)cc1)c1ccccc1`: the inhibition was 30%.

Regarding `COc1ccc(CCNC(=O)CCCCCNC(=O)N2CCn3c2nc2ccccc23)cc1OC`, the inhibition was 4.93%.

On to `O=S1(=O)CCOC[C@H](CC2CCCCC2)N1Cc1ccc(F)cc1`, for which the inhibition is 19.8% (active).

As for `Cc1nc2c(c(=O)n1Cc1ccco1)c1nc3ccccc3nc1n2Cc1ccccc1`, the inhibition was -14%.

Regarding `Nc1ccc(SCCN2C(=O)c3ccccc3C2=O)cc1`, the inhibition was 85% (active).

As to `CCCOc1ccc(/C=N/NC(=O)C2CC2)c(OCCC)c1`, the inhibition was -6.76%.

As to `Cc1ccc(N2NC(=O)/C(=C/C=C/c3ccco3)C2=O)cc1C`, the inhibition is 20.9%.

In the case of `CCOCCCn1c(SCC(=O)Nc2cc(OC)ccc2OC)nc2ccccc2c1=O`, the inhibition is -1.05%.

In the case of `Cc1ccc(S(=O)(=O)N(CC(O)CN2CCCCC2)c2cccc([N+](=O)[O-])c2)cc1` (configuration not stated), the inhibition is -3.58%.

As for `CCCCN(CC)CCNC(=O)CCNC(=O)Cn1ccc2ccccc2c1=O`, the inhibition is -4.87%.

On to `Fc1ccc(-c2ccc(-c3nn4c(-c5ccco5)nnc4s3)o2)cc1`, for which the inhibition is 26.5% (active).

Turning to `CCN(CC)CCCNC(=O)c1c(O)c2cc(F)cc3c2n(c1=O)C(C)CC3` (configuration not stated), the inhibition was 2.56%.

For the compound `Cn1cnc2c1c(=O)n(Cc1ccccc1C#N)c(=O)n2C`, the inhibition was -8.82%.

Regarding `COc1ccc(CCNC(=O)c2cnc(Cl)c(Cl)c2)cc1`, the inhibition is -1.83%.

`COc1cc(OC)c(NC(=O)C2CCCN2C(=O)OCc2ccccc2)cc1Cl` (configuration not stated): the inhibition was -6.5%.

`O=C(Nc1ccc2c(c1)CCC2)c1cccc(S(=O)(=O)Nc2ccccc2Cl)c1`: the inhibition was 8.91%.

Take `Cc1cccc(/C=N/NC(=O)CNc2cccc3ccccc23)n1`: the inhibition was 70.6% (active).

Consider `COc1ccc(N2CCN(S(=O)(=O)c3cc(Br)cnc3N)CC2)cc1`, for which the inhibition was -7.11%.

On to `COc1cccc(OCC(=O)Nc2ccccc2C(N)=O)c1`, for which the inhibition was 75.1% (active).

As for `O=C(O)c1ccc2c(=O)n3c(nc2c1)/C(=C/c1ccc(OC(F)F)cc1OC(F)F)CC3`, the inhibition is 1.37%.

For `N/C(=N\OC(=O)c1ccc2c(c1)OCO2)c1ccc(Br)cc1`, the inhibition is 73.3% (active).

Consider `COc1ccc2oc(=O)cc(-c3cc4ccccc4o3)c2c1`, for which the inhibition was -7.01%.

On to `O=C(Nc1ccc2c(c1)OCO2)c1ccc(N2C(=O)c3ccccc3C2=O)cc1`, for which the inhibition was 17.3%.

Consider `Oc1ccc(Cl)cc1C1C=C(c2ccc3c(c2)OCO3)NC(c2ccc(F)c(Br)c2)N1` (configuration not stated), for which the inhibition is 93.1% (active).

For `Cc1ccc(-c2nc(-c3ccncc3)no2)c(C)c1`, the inhibition was 80.3% (active).

`O=C(NC1CCN(S(=O)(=O)c2ccc(F)cc2)CC1)c1ccccc1`: the inhibition is -7.58%.

With `O=C(Nc1ccc(Br)cc1)c1cc(S(=O)(=O)Nc2ccccn2)ccc1Cl`, the inhibition is -18.3%.

Turning to `CCc1ccc(N2CC(O)=C(c3nc4ccccc4c(=O)[nH]3)C2=N)cc1`, the inhibition was 23.1%.

Regarding `COc1ccc(OCC(=O)NNC(=O)c2cccc(C)c2)cc1`, the inhibition was -7.72%.

Regarding `CCC1OC(c2ccc([N+](=O)[O-])cc2)=Nc2ccccc21` (configuration not stated), the inhibition was 6.08%.

On to `COC(=O)c1sccc1N/N=C(\C)c1ccc(F)c(Cl)c1`, for which the inhibition is -5.96%.

For the compound `CC[C@@H](C)[C@H](NC(=O)CCc1c(C)c2cc3c4c(oc3c(C)c2oc1=O)CCCC4)C(=O)O`, the inhibition is 22.3%.

Regarding `Cc1nn(CC(=O)Nc2ccc3c(c2)OCO3)c(C)c1[N+](=O)[O-]`, the inhibition is -8.73%.

Turning to `O=C(/C=C/c1ccco1)NC(=S)Nc1ccccc1Br`, the inhibition is 26.6%.

On to `CN(c1cccc(NC(=O)Nc2ccc(Cl)cc2)c1)S(C)(=O)=O`, for which the inhibition was 66.3% (active).

With `CC(Oc1cccc(Cl)c1)C(=O)NC1CC(C)(C)NC(C)(C)C1` (configuration not stated), the inhibition was -11.3%.

Consider `CC(c1ccccn1)N(C)C(=O)c1ccc2nc(Cc3cccc(Cl)c3)oc2c1` (configuration not stated), for which the inhibition is 73.2% (active).

In the case of `Cc1cccc(C(=O)Nc2nnc(Cc3c[nH]c4ccccc34)s2)c1`, the inhibition was -6.89%.

Consider `Cc1cc(C)nc(N/N=C/c2ccc([N+](=O)[O-])o2)n1`, for which the inhibition was 12.2%.

With `O=C(Nc1ccnn1C1CCN(C/C=C/c2ccc(F)cc2)CC1)C1CCCC1`, the inhibition was 12%.

Take `COc1ccc(-n2c(O)c(C(C)=Nc3ccc4c(c3)CCC4)c(=O)[nH]c2=O)cc1`: the inhibition is -5.66%.

For the compound `CC(=O)N1CCOc2ccc(S(=O)(=O)N3CCN(c4cccc(C(F)(F)F)c4)CC3)cc21`, the inhibition is -3.75%.

For the compound `Cc1ccc(SCCC(=O)NCc2ccccn2)cc1`, the inhibition was -6.02%.

Turning to `CCOC(=O)C1CCCN(S(=O)(=O)c2ccc(-n3cnnn3)c(C)c2)C1` (configuration not stated), the inhibition is -3%.

On to `CCOC(=O)Cc1csc(SCc2cc(=O)oc3cc(O)ccc23)n1`, for which the inhibition is -5.09%.

On to `Cc1cccc(CSc2nnc(Cn3c(=O)sc4ccccc43)n2C)c1`, for which the inhibition was -3.45%.

Turning to `C=CCn1c(CCNC(=O)c2cccs2)n[nH]c1=S`, the inhibition is 2.22%.

As for `Cc1nc2cc3c(cc2s1)OCO3`, the inhibition was 13.4%.

On to `Cc1ccc(CN2CCN(/N=C/c3ccco3)CC2)c(C)c1`, for which the inhibition was 11.6%.

As to `O=C(CCC1CCCC1)N=C1SC2CS(=O)(=O)CC2N1Cc1ccccc1` (configuration not stated), the inhibition was 14.2%.

In the case of `O=C(c1ccc(C(F)(F)F)cc1)C1CCCN(C(=O)c2csnn2)C1` (configuration not stated), the inhibition was -1.35%.

For the compound `Cc1cc(C)n(CC(O)COc2ccc(C(C)(C)C)cc2)n1` (configuration not stated), the inhibition was -1.13%.

In the case of `COc1ccc(OC)c(C(C)NC(=S)Nc2ccc(S(=O)(=O)Nc3ncccn3)cc2)c1` (configuration not stated), the inhibition is -14%.

Turning to `CC(=O)c1sc(N/N=C/c2ccc(C(C)C)cc2)nc1C`, the inhibition is 69.3% (active).

Turning to `Clc1ccc(CN2CCCCCC2)cc1Cl`, the inhibition was -3.6%.

Take `Cc1cccc(NC(=O)/C=C/c2ccc3c(c2)OCO3)n1`: the inhibition is 70.2% (active).

For the compound `c1ccc(C2=Nc3cccc4cccc(c34)N2)cc1`, the inhibition was 3.03%.

For the compound `O=C(N/N=C/c1ccc2c(c1)OCO2)c1ccc(Cn2cc([N+](=O)[O-])cn2)o1`, the inhibition was 39.5% (active).

With `COc1cccc(C(=O)CC(=O)C(=O)Nc2ccc([N+](=O)[O-])cc2C)c1`, the inhibition is 4.12%.

In the case of `Cc1cccc(C)c1NC(=O)CN1C(=O)C(C)Oc2ccccc21` (configuration not stated), the inhibition was -3.24%.

On to `Cc1ccccc1NC(=O)NCC1CCN(Cc2cccc(Cl)c2)CC1`, for which the inhibition is -1.26%.

On to `CC(C)C(=O)NCC(c1cccs1)S(=O)(=O)c1ccc(F)cc1` (configuration not stated), for which the inhibition was 2.44%.

For the compound `COc1ccc2oc(C(=O)NCC(Cc3ccccc3)N(C)C)c(C)c2c1` (configuration not stated), the inhibition was 19.2%.

For `COc1ccc(/C=N/N(C)C2=NS(=O)(=O)c3ccccc32)cc1OC`, the inhibition was -11.4%.

For the compound `O=C(CN(C(=O)c1nsc(Cl)c1Cl)c1cccc(F)c1)NC1CCCC1`, the inhibition was -1.89%.

Consider `COc1ccc2[nH]c(=O)c(-c3noc(-c4ccc(F)cc4)n3)cc2c1`, for which the inhibition was 69.3% (active).
